Measured values reported in PubChem BioAssay AID504832 (National Center for Advancing Translational Sciences (NCATS), 2011).
Out of some 310,000 compounds screened, about 18,000 (5.8%) were called active. Inconclusive results (about 22%) are left out. Shown is part of a subset that was picked to be rich in actives. Values without a mark were called inactive. Calls come from the whole dose curve; as a rule, active = well fitted inhibition curve with a large enough effect; inconclusive = small, poorly fitted or top-dose-only effect, or another doubt; inactive = no such curve, though single readings can be large or run the other way.

test: Primary qHTS for delayed death inhibitors of the malarial parasite plastid, 48 hour incubation; conditions: P. falciparum luciferase growth in erythrocytes; series mostly up to 28.7 µM; activity change, negative = inhibition: at the top concentration
Method in brief: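 Luciferase-expressing P. falciparum in infected erythrocytes (2% hematocrit, 0.1% parasitemia final) in RPMI 1640/0.5% Albumax were exposed to compound for 48 hours at 37 C, 5% CO2; growth read as luminescence.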
% is set by controls: 0 for no effect and ±100 for the full control effect; potency is the fitted concentration of half-maximal effect.

Row | Structure (SMILES) | activity change, negative = inhibition | Potency
1 | O=C(NCCc1ccco1)C(=O)NCCC1CCCCN1S(=O)(=O)c1ccccc1 (stereo unspecified) | -21.1% | 
2 | COC(=O)c1ccc(NC(=O)c2cc3c(CO)cnc(C)c3oc2=Nc2cccc(C(N)=O)c2)cc1 | 10.2% | 
3 | Cc1sc2ncn(CC(=O)NCCN(C)C)c(=O)c2c1S(=O)(=O)N1CCC(C)CC1 | 4.82% | 
4 | CC(C)CCN1CCC(C)(NC(=O)c2ccccc2)C1=O (stereo unspecified) | 0% | 
5 | CCN1C(=O)[C@H]2[C@@H](c3ccc(SC4CCCCC4)c(OC)c3)N[C@@](Cc3ccccc3)(C(=O)OC)[C@H]2C1=O |  | 2.08 µM (active)
6 | Cc1cc(OCc2cc(C(=O)NCc3cc(C(C)C)no3)no2)cc(C)c1Cl | 70.9% | 
7 | CCOC(=O)N1CCN(C(=O)c2cn(C)c3ccc(S(=O)(=O)N(CC)CC)cc3c2=O)CC1 | 7.13% | 
8 | CCCC[C@H]1COCCS(=O)(=O)N1Cc1cccc(Cl)c1 | 0% | 
9 | CCc1c(C)nc2c(OC)cccc2c1Cl | 10.1% | 
10 | Cc1cc(S(=O)(=O)NCc2ccccn2)c(Cl)cc1Cl | -17.7% | 
11 | O=C(O)c1ccc(NC(=O)c2cn(-c3ccccc3)nc2-c2ccc(Cl)cc2)cc1 | -13% | 
12 | CN1C(=O)C2(OCCCO2)c2cc(Cl)ccc21 | 12.7% | 
13 | COc1ccc(-n2cc(CNC3CCOCC3)c(-c3cccc(F)c3)n2)cc1 |  | 11.7 µM (active)
14 | CCOC(=O)C1CCCN(CCSc2ccc(C)cc2)C1 (stereo unspecified) | 32.6% | 
15 | CCc1ccccc1NC(=O)c1cccs1 | 39.7% | 
16 | CCOC(=O)C1CN(S(=O)(=O)c2ccc(OC)cc2)c2cc(Cl)ccc2O1 (stereo unspecified) | -15.5% [at 0.00184 µM] | 
17 | CCCn1nc(NS(=O)(=O)c2ccc(F)cc2)c2cc3ccccc3nc21 | 20.1% | 
18 | O=C(NC(=S)NC1CCCCC1)c1ccc(Cl)cc1 | -16.1% | 
19 | COc1ccccc1N1CC(C(=O)Nc2nnc(SCC(=O)NC(C)C)s2)CC1=O (stereo unspecified) | 17.1% | 
20 | Cc1c(C(=O)NC(C)C2CC3CCC2C3)cccc1[N+](=O)[O-] (stereo unspecified) | 15.2% | 
21 | Cc1ccc(CN(CC(=O)NCC2CCCO2)S(=O)(=O)c2ccc(C)cc2)cc1 (stereo unspecified) | 6.34% | 
22 | C=CCOc1ccc(/C=C/C(=O)OCC(=O)NC2CCCCCC2)cc1 | 26.8% | 

Row | Structure (SMILES) | activity change, negative = inhibition | Potency
23 | O=C(Nc1ccc2cn[nH]c2c1)c1ccc(S(=O)(=O)N2CCOCC2)cc1 | -8.06% | 
24 | O=C1CN(C(=O)c2cc(F)cc(F)c2)c2ccccc2N1 | 7.56% | 
25 | C=CCNC(=O)c1ccccc1SCc1c(C)noc1C | 18.5% | 
26 | CCc1ccc(NC(=O)N2CCc3ccccc3C2)cc1 | 13.6% | 
27 | CC(C)Cc1nnc(NC(=O)CCc2ccccc2)s1 | -16.9% | 
28 | COc1cccc(/C=C2/SC(=S)N(CC(=O)NC3C=CS(=O)(=O)C3)C2=O)c1 (stereo unspecified) | 19.3% | 
29 | O=C(NCc1cccs1)C1CCN(S(=O)(=O)c2ccc(Cl)cc2)CC1 |  | 1.85 µM (active)
30 | Cn1c(=O)c2c(ncn2CC(COCc2ccccc2Cl)OCc2ccccc2Cl)n(C)c1=O (stereo unspecified) |  | 8.28 µM (active)
31 | O=C(Nc1nnc(S(=O)(=O)N2CCOCC2)s1)c1cccc(Br)c1 | -13.8% | 
32 | COc1ccc2c3c(c(=O)oc2c1)C1O[C@](CCCCN2C(=O)c4ccccc4C2=O)(Cc2c1ccc1ccccc21)O3 | 44.1% [at 5.75 µM] | 
33 | O=C(CCNC(=O)c1ccc(Br)cc1)NCCCc1ccccc1 | 25.6% | 
34 | C#CC(CCN1CCCCC1)(OC)c1ccccc1 (stereo unspecified) | 131% | 
35 | Cc1cc(S(=O)(=O)c2cc3ccc(O)c(C)c3oc2=O)ccc1F | 8.19% [at 0.00184 µM] | 
36 | Cc1cccc(NC(=S)NCCc2ccc(Cl)cc2)c1C |  | 2.94 µM (active)
37 | Cn1c2ccccc2c2c(C(=O)N3CCN(c4ccc(F)cc4)CC3)cn(C3CCCC3)c(=O)c21 |  | 10.4 µM (active)
38 | O=c1onc(-c2c(F)cccc2F)n1-c1ccccc1Cl | 4.36% [at 0.00184 µM] | 
39 | Cc1ccsc1C(=O)N[C@@H](C)c1nnc2ccccn12 | -4.35% | 
40 | O=C(CSC1=NS(=O)(=O)c2cc(F)ccc2N1)Nc1ccccc1F | 13.4% | 
41 | O=C(Nc1ccccc1Cl)NC1(C(=O)N2CCOCC2)CCCCC1 | -1.75% | 
42 | COc1ccc(NC(=S)NCCN2CCC(C)CC2)cc1 | 17.2% [at 5.75 µM] | 
43 | O=c1c2ccccc2oc2nc3n(c(=O)c12)CCCS3 | -4.62% | 
44 | CC(CN1CCC(n2nccc2NC(=O)C2CCCC2)CC1)c1ccccc1 (stereo unspecified) | 33.6% | 

Row | Structure (SMILES) | activity change, negative = inhibition | Potency
45 | O=C(CC1Nc2ccccc2NC1=O)Nc1ccccc1NC(=O)CC1Nc2ccccc2NC1=O (stereo unspecified) | 76.8% | 
46 | Clc1ccc(-n2nnnc2-c2cnc(-c3ccccn3)nc2-c2cccs2)cc1 |  | 3.7 µM (active)
47 | CC(CN1CCOCC1)OC(=O)c1ccc(C(C)(C)C)cc1 (stereo unspecified) | -8.18% | 
48 | O=C(O)CCCC(=O)N1N=C(c2ccco2)CC1c1ccco1 (stereo unspecified) | -18% | 
49 | O=[N+]([O-])c1ccccc1S(=O)(=O)Nc1cccc2cccnc12 |  | 2.33 µM (active)
50 | COC(=O)c1ccc2c(C(C)(C)O)c(C(C)(C)O)[nH]c2c1 | 24.6% | 
51 | COc1ccc(S(=O)(=O)NCC(=O)NC2CC2)cc1OC | 6.1% | 
52 | N#CC1(NC(=O)COC(=O)CCN=C2NS(=O)(=O)c3ccccc32)CCCCC1 | 0.444% | 
53 | CCCCn1c(N)c(N(CCOC)C(=O)c2oc3ccc(OC)cc3c2C)c(=O)[nH]c1=O | -10.5% | 
54 | CN1CCN(C(=O)C(=O)c2cn(CC(=O)N3CCCC3)c3ccccc23)CC1 | -0.113% | 
55 | CCNC(=O)CN(c1ccc(C)cc1)S(=O)(=O)c1ccc(SC)cc1 | -15.6% | 
56 | O=C(OCc1nnc(-c2ccccc2)o1)c1cc(=O)[nH]c2ccccc12 | -27.5% | 
57 | CN(CCc1ccccn1)C(=O)c1ccc(OC2CCN(CCc3ccccc3)CC2)cc1 | -14.2% | 
58 | COc1c(C)c2c(c(O)c1C/C=C(\C)CCC(=O)O)C(=O)OC2 |  | 2.56 µM (active)
59 | COc1ccc(-n2ncc3c2CC(C)(C)CC3NC(=O)CCc2c(C)nn(C)c2C)cc1 (stereo unspecified) | -1.16% | 
60 | C=CCn1c(N)cc(=O)nc1SCC(=O)Nc1cccc2ccccc12 | 1.48% | 
61 | CCCOc1ccc(NC(=O)C2CCCNC2=O)cc1 (stereo unspecified) | 24.6% | 
62 | CCCCn1c(SCC(=O)N2CCCC2=O)nc2cc(S(N)(=O)=O)ccc21 | -7.78% | 
63 | C=CCOC(=O)C1=C(C)NC(SCC(=O)OCC)=C(C#N)C1c1ccc(C)cc1 (stereo unspecified) | 3.68% | 
64 | COc1ccc(CCN=C2SCC(=O)N2Cc2ccccc2)cc1OC | -10.1% | 
65 | Cc1ccc2c(CN3CCN(S(=O)(=O)c4ccccc4C(F)(F)F)CC3)cc(=O)oc2c1 |  | 11.7 µM (active)
66 | Cc1cc(C)c(S(=O)(=O)N2CCC(C(=O)OCc3c(C)noc3C)CC2)c(C)c1 |  | 11.7 µM (active)

Row | Structure (SMILES) | activity change, negative = inhibition | Potency
67 | CCCCC1(C(=O)OCC)NC(c2ccc(O)cc2)C2C(=O)N(c3ccccc3)C(=O)C21 (stereo unspecified) | 2.39% | 
68 | Oc1c(C=Nc2cccc3nsnc23)ccc2ccccc12 | 5.5% | 
69 | Cc1cc(C)cc(OCC(=O)Nc2ccc(N3CCOCC3)cc2N2CCOCC2)c1 |  | 11.7 µM (active)
70 | CN(c1ccccc1)S(=O)(=O)c1ccc2[nH]c(=O)[nH]c2c1 | 12% | 
71 | COc1ccc(CCNC(=O)C(=O)NCc2ccccc2C)cc1OC | -8.37% | 
72 | O=C(CC1NCCNC1=O)Nc1ccc(Oc2ccccc2)cc1 (stereo unspecified) | 34.8% | 
73 | O=C(O)CN1c2cccc3cccc(c23)S1(=O)=O | 39.3% | 
74 | COc1ccc(C2CC(c3cccs3)=NN2C(=O)CSc2nnc(N)s2)cc1OC (stereo unspecified) | -32.9% | 
75 | CCCCCCSc1ccc([C@@H]2[C@@H]3C(=O)N(CC)C(=O)[C@@H]3[C@]3(C(=O)OC)CCCCN23)cc1OC |  | 1.85 µM (active)
76 | Cc1ccc(NC(=O)CC(=O)Nc2ccc(C)cc2)cc1 | 3.91% | 
77 | Cc1ccc2nc3c(cc(C(=O)NCCc4ccccc4)c(=N)n3CC3CCCO3)c(=O)n2c1 (stereo unspecified) |  | 2.08 µM (active)
78 | CN(CC(=O)Nc1ccccc1Cl)C(=O)c1ccccc1SCC(=O)N1CCCC1 | 11.3% | 
79 | COc1ccc(CNC(=O)COc2ccccc2C(=O)c2cnn(-c3ccccc3)c2)cc1OC | 35.7% | 
80 | O=C(CSc1nc2ccccc2c(=O)[nH]1)Nc1nc(-c2ccc(Br)cc2)cs1 | 4.63% | 
81 | CCCOC(=O)c1[nH]c2c(c1C)C(=O)CC(c1cc(OC)c(OC)c(OC)c1)C2 (stereo unspecified) |  | 1.65 µM (active)
82 | C=CCN1C(=NC(=O)COc2ccccc2)SC2CS(=O)(=O)CC21 (stereo unspecified) | 11.7% | 
83 | CCOc1ccc(/C=N\NC(=O)c2c(C)nc3cc(C)ccn23)cc1 | -2.1% | 
84 | CCN1C(=O)[C@@H]2[C@@H](c3ccc(-c4cccc(Cl)c4)cc3)N3CCC[C@@]3(C(=O)OC)[C@@H]2C1=O |  | 11.7 µM (active)
85 | COCCn1c(Cc2cccn2C)nnc1SCC(=O)Nc1nccs1 | -4.4% | 
86 | Cc1cc(NC(=O)CSc2nc3cc(Cl)ccc3c(=O)n2Cc2ccco2)no1 | 13% | 
87 | O=C(c1ccc(Cl)c(S(=O)(=O)N2CCCCCC2)c1)N1CCN(c2ccc(O)cc2)CC1 |  | 13.1 µM (active)
88 | CC(=O)C1=C(C)NC2=C(C(=O)CC(C)(C)C2)C1C (stereo unspecified) | -10.5% | 

Row | Structure (SMILES) | activity change, negative = inhibition | Potency
89 | Cc1cccc(CN2CCC(CNC(=O)Nc3ccc(F)c(Cl)c3)CC2)c1 |  | 10.4 µM (active)
90 | COc1ccc(-c2nn(-c3ccccc3)cc2C(=O)Nc2nc(CC(C)=O)ns2)cc1 | -13.6% | 
91 | COc1cc(OC)c(C(=O)NC2CCCCCC2)cc1OC | 0.054% | 
92 | Cc1ccc(CNCc2ccc3c(c2)OCO3)c(C)c1 | 3.76% | 
93 | COc1cccc(N2C(=O)C3CCCN3C2c2ccc(F)cc2)c1 (stereo unspecified) |  | 10.4 µM (active)
94 | O=C(Nc1cn(-c2ccccc2)nc1-c1ccccc1)c1ccccc1 | -6.02% | 
95 | O=C(/C=C(O)/C=C/c1ccc(O)cc1)/C=C/c1ccc(O)cc1 | -5.54% | 
96 | CCC(C)N(C(=O)Cn1nc(C)c([N+](=O)[O-])c1C)C1CCS(=O)(=O)C1 (stereo unspecified) | 5.42% | 
97 | Cc1cc(C)n(CC(O)COc2ccc(C(C)(C)C)cc2)n1 (stereo unspecified) | -22.6% | 
98 | CC1(C)Cc2cccc(OCC(=O)NCc3ccccc3)c2O1 | 4.57% | 
99 | CCOC(=O)C1(Cc2ccc(O)cc2)NC(c2ccccc2F)C2C(=O)N(C)C(=O)C21 (stereo unspecified) | -6.8% | 
100 | COc1cccc(NC(=O)[C@H](Cc2c[nH]c3ccccc23)NC(=O)[C@@H]2Cc3ccccc3CN2)c1 |  | 9.28 µM (active)
101 | COc1ccc(C2=NOC(Cn3nc(C(=O)NCc4ccc5c(c4)OCO5)cc3-c3ccccc3)C2)cc1 (stereo unspecified) |  | 9.28 µM (active)
102 | C/C(=N\N(C)C)c1ccc(OCCOc2ccc([N+](=O)[O-])cc2)cc1 | 16.6% | 
103 | Cc1ccc(CNC(=O)c2cc(-c3ccccc3C)n(CC3CC(c4cccc([N+](=O)[O-])c4)=NO3)n2)cc1 (stereo unspecified) |  | 5.22 µM (active)
104 | O=C(CNS(=O)(=O)c1ccccc1)N1CCN(C(=O)c2ccco2)CC1 | 39.3% | 
105 | COc1ccc(C(=O)COC(=O)CNC(=O)c2cccs2)cc1Br | 12.2% | 
106 | CCOc1ccc(S(=O)(=O)N2CCCCC2)cc1NC(=O)CN1CCCC1c1cccs1 (stereo unspecified) |  | 4.65 µM (active)
